Our source for the Potency values is PubChem BioAssay AID720709 (National Center for Advancing Translational Sciences (NCATS), 2013).

Out of some 360,000 compounds screened, about 520 (0.14%) were called active. Where a call stands in place of a potency, no number is given. Roughly 3% stayed inconclusive and do not appear here. This is one part of a sample in which actives are shown more often than they occur. The call rests on the fitted dose curve; in most records, active means well fitted inhibition curve with a large enough effect; inconclusive means small, poorly fitted or top-dose-only effect; inactive means no such curve, though single readings can be large or run the other way.
Potency means the concentration at half of the fitted maximal effect.

Chain of Rap guanine nucleotide exchange factor 3 (Homo sapiens) (O95398 whole entry, looked up): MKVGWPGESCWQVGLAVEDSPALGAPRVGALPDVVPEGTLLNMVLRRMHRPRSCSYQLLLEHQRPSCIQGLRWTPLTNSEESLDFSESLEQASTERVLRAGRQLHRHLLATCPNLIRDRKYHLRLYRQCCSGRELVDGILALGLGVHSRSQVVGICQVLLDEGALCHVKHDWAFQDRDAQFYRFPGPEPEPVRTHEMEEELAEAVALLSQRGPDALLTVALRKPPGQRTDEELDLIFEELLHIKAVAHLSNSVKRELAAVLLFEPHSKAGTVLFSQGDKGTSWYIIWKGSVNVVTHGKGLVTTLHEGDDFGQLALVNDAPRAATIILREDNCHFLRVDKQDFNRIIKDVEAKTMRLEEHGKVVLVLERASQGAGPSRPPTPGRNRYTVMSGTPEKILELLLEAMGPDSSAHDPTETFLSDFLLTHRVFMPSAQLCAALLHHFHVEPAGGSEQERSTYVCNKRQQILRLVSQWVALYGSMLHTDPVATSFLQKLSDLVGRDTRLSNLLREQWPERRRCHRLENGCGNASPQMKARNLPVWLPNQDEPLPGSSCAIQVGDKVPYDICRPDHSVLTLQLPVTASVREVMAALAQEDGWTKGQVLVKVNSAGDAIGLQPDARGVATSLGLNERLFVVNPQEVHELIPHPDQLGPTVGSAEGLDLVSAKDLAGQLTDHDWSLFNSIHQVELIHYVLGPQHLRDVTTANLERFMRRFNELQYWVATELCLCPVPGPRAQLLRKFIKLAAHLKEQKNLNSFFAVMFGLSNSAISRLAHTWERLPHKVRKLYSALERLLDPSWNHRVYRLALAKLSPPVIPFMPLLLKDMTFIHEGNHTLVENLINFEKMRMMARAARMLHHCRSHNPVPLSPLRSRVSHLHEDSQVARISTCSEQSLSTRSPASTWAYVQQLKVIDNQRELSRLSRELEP

This test has as its target Rap guanine nucleotide exchange factor 3 (Homo sapiens) (UniProt O95398). Put plainly: qHTS for Antagonist of cAMP-regulated guanine nucleotide exchange factor 3 (EPAC1): primary screen. Further: nearly all actives have a fitted effect of over 50% in size. The conditions noted are these: EPAC1 GEF assay, Rap1b-BODIPY-GDP exchange fluorescence; series mostly up to 115 µM. The text has this: In multi-cellular eukaryotic organisms, the effects of cAMP are transduced by two ubiquitously-expressed intracellular cAMP receptors, the classic protein kinase A/cAMP-dependent protein kinase (PKA/cAPK) and the more recently discovered exchange protein directly activated by cAMP/cAMP-regulated guanine nucleotide exchange factor (EPAC/cAMP-GEF). Both PKA and EPAC are ubiquitously expressed in all tissues, and an increase in intracellular cAMP levels will lead to the activation of both PKA and EPAC. Therefore, careful dissections of the individual role and relative contribution of EPAC and PKA within the overall cAMP signaling in various model systems are critical for further elucidating the mechanism of cAMP signaling. To date no EPAC-specific antagonists and agonist, as well as isoform-specific agonists have been reported, and developing EPAC-specific pharmacological probes to determine the physiological functions that EPAC play in the overall cAMP-mediated signaling remains a major challenge within the research field. Furthermore, identified regulators of EPAC may lead to new mechanism-based therapeutic strategies specifically targeting the EPAC / cAMP-signaling components as EPAC has been implicated to play important roles in major human pathological conditions such as diabetes, heart disease, and cancer. This qHTS will be used to screen the Molecular Libraries Small Molecule Repository (MLSMR) as a concentration-titration series using the NCGC unique quantitative screening (qHTS) platform to find inhibitors for EPAC1. In addition, this assay will also be used as a counterscreen for the EPAC2 qHTS. This fluorescent based assay is developed and validated for EPAC1 that measures exchange using EPAC effector Rap1 complex with BODIPY-GDP, a GDP analog with a tethered fluorophores. Inhibitors are identified by monitoring the change in fluorescence signal as the exchanged free BODIPY-GDP has a reduced fluorescence compared to Rap1-bound BODIPY-GDP. Decrease in signal (inhibition) is the desired outcome for the EPAC1 antagonist while no activity in this assay is desired for the EPAC2 antagonist counterscreen. de Rooij, J., Zwartkruis, F. J., Verheijen, M. H., Cool, R. H., Nijman, S. M., Wittinghofer, A., and Bos, J.L. (1998) Nature 396, 474-477 [2] Kawasaki, H., Springett, G. M., Mochizuki, N., Toki, S., Nakaya, M., Matsuda, M., Housman, D. E., and Graybiel, A. M. (1998) Science 282, 2275-2279 NIH Chemical Genomics Center [NCGC] NIH Molecular Libraries Probe Centers Network [MLPCN] MLPCN Grant: NS066510 Assay Submitter (PI): Xiaodong Cheng, The University of Texas, Medical Branch
Briefly, three uL of reagents (100 nM EPAC1, 250 nM RAP1B-BODIPY-GDP, 50 uM GDP) were dispensed into a 1536-well Greiner black solid-bottom medium binding assay plate. Controls and test compounds (23 nL) were transferred to the plate via a Kalypsys pin tool equipped with a 1536-pin array. The plates were centrifuged at 1,000 rpm for 15 seconds followed by 5 minute incubation at room temperature. The assay plates were read at 5 minute intervals for 30 minutes in the ViewLux plate reader using 480nm excitation and 540nm emission filters. The results were normalized to the […] positive control ATA and DMSO.
For the molecule `O=C(Nc1ccc(F)cc1)C(CCc1ccccc1)N1CCN(CC(=O)N2CCCC2)CC1` (configuration not stated), the Potency entry was “inactive”.
The entry for `O=C1C(Sc2cccc(F)c2)=C[C@@]2(O)CC[C@@H](O)[C@]1(Sc1cccc(F)c1)[C@H]2O` is “inactive”.
The entry for `Nc1[nH]c(C(=O)c2ccccc2)c(-c2ccc(Br)cc2)c1C(=O)NC1CC1` is “inactive”.
The result for `COc1ccc(C(=O)Nc2cccc(/C=C(/CCC(=O)O)c3nc4ccccc4s3)c2)cc1` reads 35.5 µM (active); that for `COc1ccc(C(=O)NCC[N+](C)(C)C)cc1`, “inactive”; that for `COc1ccc(N2c3ccccc3CN(Cc3ccccc3)[C@@H](C)[C@H]2Cc2ccc(-c3ccccc3)cc2)cc1`, “inactive”.
As for `CCCCCCN1CCN(C2CN(Cc3cn(CCCCCC)nn3)S(=O)(=O)C2)CC1` (configuration not stated), the Potency entry was “inactive”.
The entry for `OCCC#Cc1ccc(N2C(c3ccsc3)=Cc3ccc(F)cc3C2c2c[nH]c3ccccc23)cc1` (configuration not stated) is “inactive”; for `COc1cccc(/C=N/Nc2ccc(S(=O)(=O)Nc3ccccc3C(=O)O)cc2[N+](=O)[O-])c1O` it is 25.1 µM (active); for `CCOC(=O)[C@]12CCCC=C1N(Cc1ccc(Cl)cc1Cl)C(=O)[C@H](CC(=O)N1CCCCC1)C2` it is “inactive”.
Regarding `CCC(CC)C(C(=O)NC1CCCC1)N1CCN(c2cc(C)nc3ccccc23)CC1` (configuration not stated), the Potency entry is “inactive”.
On to `COc1ccc([C@H]2CC(=O)C[C@@H](CCn3cc(CC4CCCC4)nn3)O2)cc1`, for which the Potency result is “inactive”.
The result for `O=c1[nH]c(SCc2cccc(F)c2)nc2ccccc12` reads “inactive”; that for `COc1ccc(CC(N)c2csc(NC(=O)NC(c3ccccc3)c3ccccc3)n2)cc1` (configuration not stated), “inactive”.
The entry for `CC1Cc2[nH][nH]c(=O)c2C(C2CCCC2)O1` (configuration not stated) is “inactive”; for `O=C(OC1CC2CC1[C@H]1CCCCN1C2=O)N1CCOCC1` (some centres not stated) it is “inactive”; for `COc1cccc(/C=C(/CC(=O)Nc2ccc(N3CCOCC3)cc2)c2nc3ccccc3s2)c1` it is “inactive”.
For the molecule `O=C1NC[C@H](CCCCN2C[C@H](Cc3ccc(O)cc3)N(CCc3ccccc3)C(=O)C2=O)N(CCc2ccccc2)C1=O`, the Potency entry was “inactive”.
The entry for `CCC(C(=O)Nc1c(C)cccc1C)n1c(-c2cc(C)cs2)nc2ccccc21` (configuration not stated) is “inactive”; for `CCOc1ncccc1C(=O)NNC(=O)c1cccc(S(=O)(=O)Nc2ccccc2OC)c1` it is “inactive”.
The figure for `C#CCOCCOCCOCCNc1nc(N2CCN(C(=O)CCCCCCCCCCNC(=O)[C@H]([C@@H](C)CC)n3cc(CCCCN=C(N)N)nn3)CC2)nc(N2CCN(C(=O)CCCCCCCCCCNC(=O)[C@H](CO)n3cc(CCCSC)nn3)CC2)n1` is 44.7 µM (active).
With `Cn1cnc(S(=O)(=O)N2C[C@@H](O)COC[C@@H]3O[C@H](CC(=O)NC4CCC4)CC[C@H]32)c1`, the Potency result is “inactive”.
The figure for `O=c1ccc2c(-c3ccccc3S(=O)(=O)O)c3ccc(O)c(O)c3oc-2c1O` is 56.2 µM (active).
The entry for `COC(=O)[C@]12CCCCC=C1N(Cc1ccc3c(c1)OCO3)C(=O)[C@H](CC(=O)N1CCOCC1)C2` is “inactive”; for `CCC(c1nc2ccccc2[nH]1)n1c(=O)c(-c2cccs2)nc2ccccc21` (configuration not stated) it is “inactive”.
The result for `O=C(O)CC/C(=C\c1cc2c(cc1Br)OCO2)c1nc2ccccc2s1` reads “inactive”.
Turning to `CC(=O)CSc1nc(CCc2ccccc2)c(C#N)c(=O)[nH]1`, the Potency entry was “inactive”.
The result for `O=C(NCc1ccccc1)C1c2ccccc2OCC(=O)N1C1CC1` (configuration not stated) reads “inactive”; that for `Cc1ccc(S(=O)(=O)NCCC(=O)NNC(=O)C2COc3ccccc3O2)cc1` (configuration not stated), “inactive”.
The entry for `O=S1(=O)CC(N2CCN(CCO)CC2)CN1Cc1cn(Cc2cccc(Cl)c2)nn1` (configuration not stated) is “inactive”; for `Cc1ccc(Cc2c(-c3ccc(Cl)cc3)nc3c4ccccc4ccn23)cc1` it is “inactive”.
The entry for `CCOC(=O)[C@]12CCCC=C1N(CCC1=CCCCC1)C(=O)[C@H](CC(=O)N1CCOCC1)C2` is “inactive”; for `CC1CN(C(=O)c2ccccc2NS(=O)(=O)c2cccc([N+](=O)[O-])c2)CC(C)O1` (configuration not stated) it is “inactive”; for `CC(C)c1cc(Cn2c3ccccc3c(=O)n2C(C)Cn2cc(C3CC3)nn2)on1` (configuration not stated) it is “inactive”.
On to `O=C(C(=O)N1CCN(c2ccccc2)CC1)c1ccc2c(c1)OCO2`, for which the Potency entry was “inactive”.
The entry for `O=C1Nc2ccccc2NC(c2ccc3c(c2)OCO3)=C1N(Cc1ccc(F)cc1)C(=O)c1ccco1` is “inactive”; for `CCOC(=O)[C@]12CCCC=C1N(CCC1=CCCCC1)C(=O)[C@H](CC(=O)NCCCCc1ccccc1)C2` it is “inactive”.
The result for `Cc1cc(Br)cn2c(Cc3ccccc3C(F)(F)F)c(-c3ccc(Cl)cc3)nc12` reads “inactive”; that for `COc1cccc(-c2nc3nc(C)cc(C)n3c2NC2CCCCC2)c1`, “inactive”.
The result for `CC(C)(C)CC(=O)Nc1nc(C(N)Cc2ccc(C(F)(F)F)cc2)cs1` (configuration not stated) reads “inactive”; that for `Cc1cc(Br)cn2c(Cc3ccsc3)c(-c3ccc(C#N)cc3)nc12`, “inactive”.
In the case of `Cc1ccc(S(=O)(=O)N2CCC(=O)N([C@H](COCc3ccccc3)C(C)C)CC2)cc1`, the Potency entry was “inactive”.
The result for `COC(=O)C[C@@H]1C=C[C@@H](NC(=O)c2ccc3c(c2)OCO3)[C@@H](CO)O1` reads “inactive”; that for `CCOC(=O)[C@]12CCCC=C1N(CCC1=CCCCC1)C(=O)[C@H](CC(=O)N1CCSCC1)C2`, “inactive”.
The result for `COC(=O)c1ccc2nc(-c3ccc(C)cc3)c(Cc3ccc(OC)cc3C)n2c1` reads “inactive”; that for `OC(c1ccccc1)(c1ccccc1)C1CCN(CCCOc2ccccc2)CC1`, “inactive”; that for `CCOc1ccc(CCN2C(=S)N([C@@H](CC(C)C)CN3CCC[C@@H]3CN3C(=S)NC[C@@H]3Cc3ccc(O)cc3)C[C@@H]2Cc2ccc(O)cc2)cc1`, “inactive”.
The entry for `CCOC(=O)[C@]12CCC=C1N(Cc1ccco1)C(=O)[C@H](CC(=O)N1CCSCC1)C2` is “inactive”.
Consider `Oc1cccc2cc(-c3ccncc3)cnc12`, for which the Potency entry was “inactive”.
The entry for `COc1ccc(C(=O)C(OP(=O)(OC)OC)c2ccccc2OC)cc1` (configuration not stated) is “inactive”; for `CCc1nnc(NS(=O)(=O)c2ccc(NC(=S)NC(=O)/C=C/c3cccs3)cc2)s1` it is 35.5 µM (active); for `COc1ccc2c(C)c(CCC(=O)NC3CC3)c(=O)oc2c1C` it is “inactive”.
The entry for `O=C1Nc2ccccc2-n2nnnc2C1N1CCN(c2cccc(C(F)(F)F)n2)CC1` (configuration not stated) is “inactive”.
The result for `O=C(NCc1ccccc1)C1c2ccccc2OCC(=O)N1CCCN1CCOCC1` (configuration not stated) reads “inactive”.
Consider `CO[C@@H]1CN(C)C(=O)c2cc(NC(=O)Nc3cc(F)ccc3F)ccc2OC[C@H](C)N(C(=O)c2ccccn2)C[C@@H]1C`, for which the Potency entry was “inactive”.
The result for `O=C(NCc1ccc(F)cc1F)[C@@H]1CCCN1C(=O)[C@@H]1CCCN1C(=O)c1cccc(Cl)c1` reads “inactive”; that for `COC(=O)C[C@@H]1C=C[C@@H](NS(=O)(=O)c2cccc(OC)c2)[C@@H](CO)O1`, “inactive”.
